Screens (PubChem)
HEK293 tox: cytotoxic in the GLP-1 receptor inverse agonist counter-screen | HEK293 cAMP-luciferase reporter cells, luminescence, 24 h | Potency, µM (doses to about 38.3 µM), for inactives: at the highest dose activity change, negative = inhibition, most hits filed as inhibitors | hit rate 0.13% among 410,000 | AID 624418;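 also: loss of luciferase light is scored as toxicity; % is scaled to controls: 0 for no effect and ±100 for the full control effect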
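To flag toxic compounds, the library was rerun on cells for 24 hr at 37 deg C and 5% CO2. Viability-linked luminescence was captured 12 min after adding luciferase detection reagent.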
GLP1R inv ag: inverse agonists of human GLP-1 receptor; HEK293 GLP-1R CRE-luciferase, luminescence, 24 h; GLP-1R form is constitutively active; hit rate 1.6% among 410,000; Potency, µM (series often up to 38.3 µM), for inactives: top-dose activity change, negative = inhibition, hits mostly inhibitors; also: % is scaled to controls: 0 for no effect and ±100 for the full control effect; nearly all actives have a fitted effect of over 55% in size
Target sequence (P43220 whole entry, looked up): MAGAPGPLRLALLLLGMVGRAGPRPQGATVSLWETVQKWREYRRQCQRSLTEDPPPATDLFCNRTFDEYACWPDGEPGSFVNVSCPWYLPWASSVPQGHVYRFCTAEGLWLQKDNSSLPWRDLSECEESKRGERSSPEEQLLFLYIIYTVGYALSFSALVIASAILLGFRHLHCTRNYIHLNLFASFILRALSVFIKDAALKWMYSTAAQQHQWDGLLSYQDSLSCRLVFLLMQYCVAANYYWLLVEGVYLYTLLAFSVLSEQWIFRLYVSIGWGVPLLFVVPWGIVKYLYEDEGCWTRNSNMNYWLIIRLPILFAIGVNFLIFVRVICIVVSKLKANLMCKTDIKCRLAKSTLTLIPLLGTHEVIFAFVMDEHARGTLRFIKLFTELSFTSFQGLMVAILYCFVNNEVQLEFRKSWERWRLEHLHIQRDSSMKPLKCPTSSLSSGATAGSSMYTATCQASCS
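Cells are plated, allowed 12 hours at 37 deg C, then treated with compounds for 24 hr before luciferase detection reagent is added and luminescence is read after 12 min at room temperature. The HEK293 line carries constitutively active GLP-1R with a cAMP-responsive reporter.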
ClpP mod: qHTS Assay for Activators of ClpP | ATP-dependent Clp protease proteolytic subunit (Bacillus subtilis (strain 168)), P80244 | purified B. subtilis ClpP, FRET peptide cleavage, 20 min | Potency, µM (highest dose often 57.5 µM), inactives show top-dose activity change, negative = active | hit rate 1.9% among 340,000 | AID 651965, 2013; active = well fitted falling curve with a large enough effect; inconclusive = small, poorly fitted or top-dose-only effect; inactive = no such curve, though single readings can be large or run the other way; also: the source files actives as falling curves though it sought activators and does not explain the sign; nearly all actives have a fitted effect of over 65% in size
Target sequence (P80244 whole entry, looked up): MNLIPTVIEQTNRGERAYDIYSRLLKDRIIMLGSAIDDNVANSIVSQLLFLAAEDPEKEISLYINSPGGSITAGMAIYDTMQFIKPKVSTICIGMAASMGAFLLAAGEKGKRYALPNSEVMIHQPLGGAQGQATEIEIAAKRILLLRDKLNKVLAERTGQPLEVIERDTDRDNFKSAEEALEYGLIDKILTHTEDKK
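Purified B. subtilis ClpP, 10 microg/mL final in Tris/HCl pH8 with KCl, BSA, glycerol and Tween-20, cleaved an Abz/nitrotyrosine-quenched decapeptide. Fluorescence (ex 320, em 430) was read at 0 and 20 min at room temperature. Delta was normalized to 5.8 microM ADEP and DMSO/no-enzyme controls.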
GLP-1R agonist: agonists of human GLP-1 receptor; HEK293 GLP-1R CRE-luciferase, luminescence, 4-6 h; cells express a hypersensitive GLP-1R form; Potency, µM (doses to about 45.6 µM), inactives show at the highest dose activation, most hits filed as activators; hit rate 0.007% among 380,000; also: % of control where 0% means no effect
ClpP validation: validation of B. subtilis ClpP protease hits (inhibitors); shares compounds with ClpP mod; purified B. subtilis ClpP, FRET-FV substrate cleavage, 20 min; Potency, µM (series often up to 57.5 µM), for inactives: at the highest dose activity change, negative = inhibition, usual class: inhibitors; hit rate 40% among 470; AID 743245; also: % is scaled to controls: 0 for no effect and ±100 for the full control effect; nearly all actives have a fitted effect of over 70% in size
* = called active by the depositor. The list is not random: actives were taken first. Their share in the collection is about 3.2%. Unless noted, calls follow the shape of the dose curve; as a rule, active = well fitted curve in the direction sought with a large enough effect; inconclusive = small, poorly fitted or top-dose-only effect, or another doubt; inactive = no such curve, though single readings can be large; an effect the other way counts as inactive or inconclusive. Potency is read from the fitted curve at half-maximal effect.

How did COC(=O)CC1(C(=O)OC)Oc2ccc(Br)cc2C(=O)N1c1cc(Cl)cc(Cl)c1 (centres undefined) do in these assays?
HEK293 tox: 0%; GLP1R inv ag: inconclusive; GLP-1R agonist: 9%

How did CN(c1ccc(F)cc1)S(=O)(=O)N1CCCC(C(=O)NCc2cccc(Br)c2)C1 (centres undefined) do in these assays?
HEK293 tox: -11%; GLP1R inv ag: inconclusive; ClpP mod: 0%

How did C[C@]12CC[C@@H]3c4ccc(OC(=O)c5ccccc5)cc4CC[C@H]3[C@@H]1CC[C@@H]2O do in these assays?
HEK293 tox: 6%; GLP1R inv ag: 3%; ClpP mod: -1%; GLP-1R agonist: inconclusive

Results for CCCCN(CCCC)S(=O)(=O)c1ccc(NC(=O)c2ccc([N+](=O)[O-])cc2Cl)cc1 ?
HEK293 tox: -24%; GLP1R inv ag: 4µM*; ClpP mod: -27%; GLP-1R agonist: -8%

How did COc1ccc(S(=O)(=O)N2CCN(S(=O)(=O)c3ccc4c(c3)OCCO4)CC2)cc1C do in these assays?
HEK293 tox: -3%; GLP1R inv ag: 2%; ClpP mod: 4µM*; GLP-1R agonist: 1%; ClpP validation: 0%

Results for CCCC1CCC(c2ccc(C(N)=O)cc2)CC1 (centres undefined) ?
HEK293 tox: 67%; GLP1R inv ag: 8%; ClpP mod: 74%; GLP-1R agonist: 2%; ClpP validation: 0%

How did Cc1ccc2oc(-c3ccc(NC(=O)CC(C)C)cc3)nc2c1 do in these assays?
HEK293 tox: -14%; GLP1R inv ag: 0%; ClpP mod: 8.9µM*; GLP-1R agonist: -5%; ClpP validation: inconclusive

How did COc1ccccc1NC(=O)CN1CCCCC1 do in these assays?
HEK293 tox: 5%; GLP1R inv ag: -17%; ClpP mod: 4µM*; GLP-1R agonist: 20%; ClpP validation: 0%

What do the screens show for `COc1ccccc1CNC(=O)c1ccc(-c2nc(CS(=O)(=O)c3ccc(C)cc3)c(C)o2)cc1`?
HEK293 tox: -4%; GLP1R inv ag: -16%; ClpP mod: 4%

What do the screens show for `COc1c(C)cc(C(=O)C2CCCN(S(=O)(=O)N(C)C)C2)cc1C` (centres undefined)?
HEK293 tox: 0%; GLP1R inv ag: -14%; ClpP mod: 2.8µM*; GLP-1R agonist: 0%; ClpP validation: -10%

How did Cc1ccc(C)c(Cn2c(-c3cccs3)nc3ccccc32)c1 do in these assays?
HEK293 tox: 3%; GLP1R inv ag: inconclusive; ClpP mod: 5%

How did O=C(NNc1ccccc1[N+](=O)[O-])Nc1ccc(Cl)c(Cl)c1 do in these assays?
HEK293 tox: -2%; GLP1R inv ag: inconclusive; ClpP mod: 3%; GLP-1R agonist: 3%

How did O=C(O)CCCNC(=O)c1cncc(Br)c1 do in these assays?
HEK293 tox: -4%; GLP1R inv ag: 2%; ClpP mod: 28µM*; GLP-1R agonist: -7%

Results for COc1ccc(-c2nc(NC(=O)c3ccc(OCC(=O)Nc4ccc(F)cc4)c(OC)c3)sc2C)cc1 ?
HEK293 tox: inconclusive; GLP1R inv ag: inconclusive; ClpP mod: 144%; GLP-1R agonist: -23%; ClpP validation: 19µM*

Results for Cc1cc(C)cc(N(CC(=O)Nc2ccc(-c3nc4ccc(C)cc4s3)cc2)S(C)(=O)=O)c1 ?
HEK293 tox: -9%; GLP1R inv ag: -11%; ClpP mod: 10µM*; GLP-1R agonist: -9%; ClpP validation: 19µM*

What do the screens show for `CCN1CCN(c2oc(-c3ccc(COc4ccc(OC)cc4)o3)nc2C#N)CC1`?
HEK293 tox: -6%; GLP1R inv ag: -23%; ClpP mod: 5%

Results for COCCn1cc(C(=O)N2CCCC(C)C2)c2c3ccccc3n(C)c2c1=O (centres undefined) ?
HEK293 tox: -24%; GLP1R inv ag: 9%; ClpP mod: 3.2µM*; GLP-1R agonist: 3%; ClpP validation: 15µM*

Results for COC[C@@H]1CCCN1c1ccc2c(c1)O[C@@H](COCc1ccccc1)CN([C@@H](C)c1ccccc1)S2(=O)=O ?
HEK293 tox: 1%; GLP1R inv ag: inconclusive; ClpP mod: 14µM*; GLP-1R agonist: -3%

What do the screens show for `Cc1cc(C(=O)OCC(=O)NC(=O)C2CCCCC2)ccc1[N+](=O)[O-]`?
ClpP mod: 1%

Results for O=C(NCCc1ccccc1)c1ccc(Nc2nc3ccccc3n3nnnc23)cc1 ?
HEK293 tox: 0%; GLP1R inv ag: 12%; ClpP mod: 294%; ClpP validation: inconclusive

What do the screens show for `COc1nc(-c2ccc(C)cc2)ccc1-c1noc(-c2cccnc2)n1`?
HEK293 tox: 0%; GLP1R inv ag: 23%; ClpP mod: inconclusive; GLP-1R agonist: 6%; ClpP validation: 19µM*

How did Cc1ccc(Cl)cc1NC(=O)CN1C(=O)CSc2ccc(S(=O)(=O)N3CCCC3)cc21 do in these assays?
HEK293 tox: -6%; GLP1R inv ag: -19%; ClpP mod: 0%

Results for CCOc1cccc(C(=O)NC2CCCCC2)c1 ?
HEK293 tox: 4%; GLP1R inv ag: 1%; ClpP mod: 0%; GLP-1R agonist: -1%

What do the screens show for `COc1ccc(CCNC(=O)c2ccc3c(c2)c(C)c(C)n3Cc2ccccc2)c(OC)c1OC`?
HEK293 tox: -3%; GLP1R inv ag: inconclusive; ClpP mod: inconclusive

What do the screens show for `Cc1ccc(NC(=O)c2ccc(NC(=O)c3ccccc3)cc2)cc1C`?
HEK293 tox: inconclusive; GLP1R inv ag: inconclusive; ClpP mod: 202%; GLP-1R agonist: -9%; ClpP validation: 24µM*

How did O=C(Nc1ccc([N+](=O)[O-])cc1Cl)c1cc(Br)ccc1O do in these assays?
ClpP mod: -1%

How did CC1=C(c2ccc(C(C)C)cc2)S(=O)(=O)NC1=NCc1ccc(Cl)cc1 do in these assays?
HEK293 tox: 1%; GLP1R inv ag: -4%; ClpP mod: -3%

How did CCCOc1ccc(C(=O)Nc2ccc3oc(-c4ccc(N(C)C)cc4)nc3c2)cc1 do in these assays?
HEK293 tox: 2%; GLP1R inv ag: -9%; ClpP mod: 1.3µM*; ClpP validation: 1%

How did S=C(c1ccc(Br)cc1)N1CCCC1 do in these assays?
HEK293 tox: 11%; GLP1R inv ag: -24%; ClpP mod: 25µM*; GLP-1R agonist: 5%

Results for CS(=O)(=O)N(CC(=O)N/N=C/c1cccc2c1OCCO2)c1ccccc1Br ?
HEK293 tox: -13%; GLP1R inv ag: 2%; ClpP mod: inconclusive; GLP-1R agonist: 2%

How did Cc1ccc2oc(-c3ccc(NC(=O)c4ccc5c(c4)OCO5)cc3)nc2c1 do in these assays?
HEK293 tox: 2%; GLP1R inv ag: 33%; ClpP mod: 3.2µM*; GLP-1R agonist: -3%; ClpP validation: 12µM*

What do the screens show for `CCNC(=S)N/N=C(\C)c1ccc2c(c1)OCCO2`?
HEK293 tox: inconclusive; GLP1R inv ag: inconclusive; ClpP mod: -8%; GLP-1R agonist: 2%

What do the screens show for `COc1ccc(S(=O)(=O)NCC(c2ccco2)N2CCOCC2)cc1OC` (centres undefined)?
HEK293 tox: 5%; GLP1R inv ag: -3%; ClpP mod: -1%
